# According to PubChem BioAssay:
# Experiment: MRP1 drug-resistance reversers in H69AR cells – cell-based, doxorubicin co-treatment, pilot screen (AID 601)
# Conditions: H69AR cells + 2 uM doxorubicin, CellTiter-Glo, 72 h; measured here: viability with 2 uM doxorubicin; at 10 µM; stronger effect = lower value
row,Structure (SMILES),viability
1,CCCCSc1nc2c(cnn2-c2ccc(F)cc2)c(=O)[nH]1,84.9%
2,C=C(Cl)COc1ccc2c(C)cc(=O)oc2c1,103%
3,COc1ccc(NC(=O)CSc2nnc(Cc3cccn3C)n2-c2ccc(F)cc2)cc1OC,94%
4,CCCCSc1nc(CCC)cc(=O)[nH]1,88.5%
5,Cc1noc(/C=C/N(C)C)c1S(=O)(=O)N1CCc2ccccc21,95.9%
6,COc1cccc(/C=N/n2cnnc2)c1OCc1ccccc1,90.8%
7,COC(=O)Cn1c(CN2CCOCC2)nc2c1c(=O)n(C)c(=O)n2C,94%
8,COc1ccc(N(CC(=O)Nc2cc(C)ccc2C)S(=O)(=O)c2c(C)nn(C)c2C)cc1,93.6%
9,CCOC(=O)N1CCN(C(=O)c2c(-c3ccccc3)noc2C)CC1,89.5%
10,O=C(CSc1ncnc2nc[nH]c12)c1ccc(Cl)cc1,99.7%
11,Brc1ccccc1-c1nc(-c2ccccc2)no1,83.3%
12,Cc1nc2ccc(S(=O)(=O)NC(C(=O)NCc3cccs3)C(C)C)cc2s1 (stereo not given),92.6%
13,COc1ccc(-n2c(Cc3cccn3C)nnc2SCC(=O)Nc2ccccc2)cc1,88.9%
14,O=c1oc2c3c4c(cc2s1)CCCN4CCC3,91.2%
15,COc1cc2c(cc1OC)C(C)N(C(=O)Cn1ncc3c1-c1ccccc1OC3)CC2 (stereo not given),86.9%
16,O=C(CSc1ccc2nnc(-c3ccccc3)n2n1)N1CCN(c2ccccc2)CC1,93.4%
17,CCOC(=O)C1CCCN(C(=O)c2ccc(CS(=O)(=O)c3ccc(Br)cc3)o2)C1 (stereo not given),97.3%
18,Cc1c(C(=O)NC2CC2)oc2ccc(S(=O)(=O)N3CCCCCC3)cc12,97.1%
19,CC1=C(C(=O)Nc2ccccc2)C(c2ccccn2)n2nc(CCCO)nc2N1 (stereo not given),94.1%
20,O=C(O)c1ccc(-c2ccc(O)c(F)c2)cc1,88.6%

row,Structure (SMILES),viability
1,Cn1c(=O)cc(NCCc2ccccc2)[nH]c1=O,80.2%
2,Cc1noc(/C=C/N(C)C)c1S(=O)(=O)N1CCCC(C(=O)NCCC2=CCCCC2)C1 (stereo not given),88.7%
3,CCN(CC)c1ccc(NC(=O)CN2C(=O)CC(C)(C)S(=O)(=O)c3ccccc32)c(C)c1,92.4%
4,COc1ccc(C(=O)NCc2nc3ccccc3[nH]2)cc1OC,90.2%
5,CSc1ccccc1NC(=O)c1cnc2n(c1=O)CCS2,91.3%
6,Cc1ccc(C(c2sc3ncnn3c2O)N2CC(C)CC(C)C2)cc1 (stereo not given),84.3%
7,CC1CCN(c2oc(-c3ccccc3F)nc2C#N)CC1,84.5%
8,COc1nc(Oc2ccc(=O)n(C)n2)nc(N(C)C)n1,95.1%
9,Cc1nc2c(-c3ccc(F)cc3)c(C)nn2c(C)c1CCC(=O)NC(C)CCc1ccco1 (stereo not given),80.9%
10,COc1ccc(Cl)cc1S(=O)(=O)N1CCN(c2ccc(F)cc2)CC1,87.4%
11,CC1CCc2nn(CC(=O)Nc3ccc(F)cc3F)cc2C1 (stereo not given),89.5%
12,COc1ccc(NC(=O)C2Cc3ccccc3C(=O)O2)cc1 (stereo not given),85.9%
13,Cc1cc(N=Cc2cc(Br)ccc2O)no1,102%
14,COc1ccc(-c2nc(CS(=O)CC(=O)NCc3ccccn3)c(C)o2)cc1 (stereo not given),84.8%
15,CCOc1cc(C2CC(=O)N3CN(C4CCCCC4)CSC3=C2C#N)ccc1O (stereo not given),101%
16,CCc1ccccc1N1CC23C=CC(O2)C(C(=O)O)C3C1=O (stereo not given),89.3%
17,CCN(CC)C1CCCCC1NS(=O)(=O)c1ccc(Cl)cc1 (stereo not given),87.8%
18,Cc1cc(=O)oc2c1c(C)nn2-c1ccc(C(=O)OC(C)C)cc1,94.5%
19,O=C(CS(=O)(=O)Cc1ccccc1)Nc1nc2ccccc2s1,95.9%
20,CSc1nc2c(c(=O)n1C)SC(C)C2 (stereo not given),95.4%

# Same assay, conditions: H69AR cells, CellTiter-Glo, 72 h; compound alone cytotoxicity; at 10 µM
row,Structure (SMILES),viability
1,CCCCSc1nc2c(cnn2-c2ccc(F)cc2)c(=O)[nH]1,74%
2,C=C(Cl)COc1ccc2c(C)cc(=O)oc2c1,101%
3,COc1ccc(NC(=O)CSc2nnc(Cc3cccn3C)n2-c2ccc(F)cc2)cc1OC,94.7%
4,CCCCSc1nc(CCC)cc(=O)[nH]1,88.2%
5,Cc1noc(/C=C/N(C)C)c1S(=O)(=O)N1CCc2ccccc21,75.7%
6,COc1cccc(/C=N/n2cnnc2)c1OCc1ccccc1,97.8%
7,COC(=O)Cn1c(CN2CCOCC2)nc2c1c(=O)n(C)c(=O)n2C,99.8%
8,COc1ccc(N(CC(=O)Nc2cc(C)ccc2C)S(=O)(=O)c2c(C)nn(C)c2C)cc1,93.2%
9,CCOC(=O)N1CCN(C(=O)c2c(-c3ccccc3)noc2C)CC1,95.2%
10,O=C(CSc1ncnc2nc[nH]c12)c1ccc(Cl)cc1,91.1%
11,Brc1ccccc1-c1nc(-c2ccccc2)no1,74.3%
12,Cc1nc2ccc(S(=O)(=O)NC(C(=O)NCc3cccs3)C(C)C)cc2s1 (stereo not given),111%
13,COc1ccc(-n2c(Cc3cccn3C)nnc2SCC(=O)Nc2ccccc2)cc1,82.2%
14,O=c1oc2c3c4c(cc2s1)CCCN4CCC3,95.6%
15,COc1cc2c(cc1OC)C(C)N(C(=O)Cn1ncc3c1-c1ccccc1OC3)CC2 (stereo not given),87.2%
16,O=C(CSc1ccc2nnc(-c3ccccc3)n2n1)N1CCN(c2ccccc2)CC1,83.8%
17,CCOC(=O)C1CCCN(C(=O)c2ccc(CS(=O)(=O)c3ccc(Br)cc3)o2)C1 (stereo not given),95.6%
18,Cc1c(C(=O)NC2CC2)oc2ccc(S(=O)(=O)N3CCCCCC3)cc12,83%
19,CC1=C(C(=O)Nc2ccccc2)C(c2ccccn2)n2nc(CCCO)nc2N1 (stereo not given),95.6%
20,O=C(O)c1ccc(-c2ccc(O)c(F)c2)cc1,82.9%

row,Structure (SMILES),viability
1,Cn1c(=O)cc(NCCc2ccccc2)[nH]c1=O,42.9%
2,Cc1noc(/C=C/N(C)C)c1S(=O)(=O)N1CCCC(C(=O)NCCC2=CCCCC2)C1 (stereo not given),104%
3,CCN(CC)c1ccc(NC(=O)CN2C(=O)CC(C)(C)S(=O)(=O)c3ccccc32)c(C)c1,84.8%
4,COc1ccc(C(=O)NCc2nc3ccccc3[nH]2)cc1OC,107%
5,CSc1ccccc1NC(=O)c1cnc2n(c1=O)CCS2,84.7%
6,Cc1ccc(C(c2sc3ncnn3c2O)N2CC(C)CC(C)C2)cc1 (stereo not given),97.9%
7,CC1CCN(c2oc(-c3ccccc3F)nc2C#N)CC1,92%
8,COc1nc(Oc2ccc(=O)n(C)n2)nc(N(C)C)n1,92.7%
9,Cc1nc2c(-c3ccc(F)cc3)c(C)nn2c(C)c1CCC(=O)NC(C)CCc1ccco1 (stereo not given),91.2%
10,COc1ccc(Cl)cc1S(=O)(=O)N1CCN(c2ccc(F)cc2)CC1,75.8%
11,CC1CCc2nn(CC(=O)Nc3ccc(F)cc3F)cc2C1 (stereo not given),104%
12,COc1ccc(NC(=O)C2Cc3ccccc3C(=O)O2)cc1 (stereo not given),91.8%
13,Cc1cc(N=Cc2cc(Br)ccc2O)no1,73.1%
14,COc1ccc(-c2nc(CS(=O)CC(=O)NCc3ccccn3)c(C)o2)cc1 (stereo not given),92.9%
15,CCOc1cc(C2CC(=O)N3CN(C4CCCCC4)CSC3=C2C#N)ccc1O (stereo not given),87.3%
16,CCc1ccccc1N1CC23C=CC(O2)C(C(=O)O)C3C1=O (stereo not given),86.7%
17,CCN(CC)C1CCCCC1NS(=O)(=O)c1ccc(Cl)cc1 (stereo not given),101%
18,Cc1cc(=O)oc2c1c(C)nn2-c1ccc(C(=O)OC(C)C)cc1,96.9%
19,O=C(CS(=O)(=O)Cc1ccccc1)Nc1nc2ccccc2s1,92.1%
20,CSc1nc2c(c(=O)n1C)SC(C)C2 (stereo not given),90.8%
